# Measured values taken from PubChem BioAssay AID1259349 (Broad Institute, 2017).
# Out of some 17,000 compounds screened, about 1,100 (6.5%) were called active. The sample holds actives, similar compounds and a random draw of the others, so the mix is not that of the screen.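 The calls were made as follows: active = z-score of -3 or lower, meaning strong loss of probe binding signal; inactive = the rest.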
# Target: Insulin-degrading enzyme (Homo sapiens) (UniProt P14735)
# Assay: exo-site inhibitors of human IDE, primary screen, biochemical, fluorescence anisotropy, probe displacement (AID 1259349);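 also: His-tagged human IDE residues 42-1019 made in E. coli with 30 nM FL-6b probe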
# Settings: purified IDE, FL-6b probe fluorescence polarization; at 20 µM; active compounds read low
# Chain of Insulin-degrading enzyme (Homo sapiens) (P14735 42-1019 limits assumed): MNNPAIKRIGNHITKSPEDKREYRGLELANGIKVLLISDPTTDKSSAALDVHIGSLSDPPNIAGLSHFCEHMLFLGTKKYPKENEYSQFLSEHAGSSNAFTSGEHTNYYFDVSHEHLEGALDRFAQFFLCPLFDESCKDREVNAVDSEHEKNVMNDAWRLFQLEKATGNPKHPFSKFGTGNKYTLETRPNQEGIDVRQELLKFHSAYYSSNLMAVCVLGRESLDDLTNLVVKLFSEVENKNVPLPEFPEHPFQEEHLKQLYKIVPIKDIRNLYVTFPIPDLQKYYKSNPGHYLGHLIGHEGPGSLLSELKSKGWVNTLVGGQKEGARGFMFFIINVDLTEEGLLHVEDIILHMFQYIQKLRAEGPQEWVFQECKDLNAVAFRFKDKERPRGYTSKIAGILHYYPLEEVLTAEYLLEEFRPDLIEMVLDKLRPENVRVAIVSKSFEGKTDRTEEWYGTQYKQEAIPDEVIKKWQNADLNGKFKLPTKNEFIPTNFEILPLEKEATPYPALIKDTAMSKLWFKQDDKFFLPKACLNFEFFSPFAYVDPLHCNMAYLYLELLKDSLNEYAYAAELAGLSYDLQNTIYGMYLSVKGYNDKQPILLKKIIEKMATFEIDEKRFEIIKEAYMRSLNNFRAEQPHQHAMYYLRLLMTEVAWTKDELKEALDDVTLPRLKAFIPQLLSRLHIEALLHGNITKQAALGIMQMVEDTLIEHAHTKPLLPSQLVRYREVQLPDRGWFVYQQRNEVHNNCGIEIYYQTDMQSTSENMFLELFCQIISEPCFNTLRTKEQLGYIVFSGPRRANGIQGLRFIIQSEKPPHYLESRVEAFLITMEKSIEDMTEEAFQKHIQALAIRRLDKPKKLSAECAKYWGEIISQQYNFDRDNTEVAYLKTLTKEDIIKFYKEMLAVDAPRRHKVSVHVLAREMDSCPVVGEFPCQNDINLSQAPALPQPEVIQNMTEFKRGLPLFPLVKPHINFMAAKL
row,Structure (SMILES),z-score
1,OC[C@H]1[C@H](c2ccc(-c3ccccc3F)cc2)[C@H]2CN(Cc3cncnc3)CCCCN21,-3.23 (active)
2,COc1ccc(CN(C)C[C@@H]2Oc3ccc(NC(=O)Nc4ccc5c(c4)OCO5)cc3CC(=O)N([C@H](C)CO)C[C@H]2C)cc1,1.72 (inactive)
3,N#C[C@@H]1[C@H](c2ccccc2-c2ccccc2F)[C@@H](CO)N1C(=O)c1ccccn1,-0.079 (inactive)
4,COc1ccccc1-c1ccc([C@@H]2[C@@H](CO)N3CCCCN(C(=O)c4ccncc4)C[C@@H]23)cc1,-4.74 (active)
5,CCCNC(=O)N1CC(=O)N2[C@@H](CO)[C@H](c3ccc(-c4ccc(C)cc4)cc3)[C@@H]2C1,-1.44 (inactive)
6,COc1ccc(S(=O)(=O)N2CCCCN3[C@@H](CO)[C@@H](c4ccc(C#CCC(C)C)cc4)[C@@H]3C2)cc1,4 (inactive)
7,O=C(c1ccc(F)cc1)N1CCCCN2[C@H](C1)[C@@H](c1ccc(C#CC3(O)CCCC3)cc1)[C@@H]2CO,-3.65 (active)
8,CCCC#Cc1ccc([C@H]2[C@H]3CN(C(=O)Nc4ccc(F)cc4)CC(=O)N3[C@H]2CO)cc1,3.77 (inactive)
9,CCCNC(=O)N1CC2(CN(C(=O)c3cnccn3)C2)c2c([nH]c3cc(OC)ccc23)[C@@H]1CO,-1.28 (inactive)
10,CC(C)NC(=O)N1CCCCN2[C@@H](CO)[C@@H](c3ccc(C#Cc4ccccc4)cc3)[C@@H]2C1,-8.05 (active)
11,CCCC#Cc1ccc([C@H]2[C@@H](CO)N(C(=O)C3CC3)[C@H]2C#N)cc1,0.0113 (inactive)
12,COCC(=O)N1[C@H](CO)[C@@H](c2ccc(C#Cc3ccccc3F)cc2)[C@@H]1C#N,-3.16 (active)
13,O=C(Cc1ccccn1)N[C@H]1CC[C@H](CCNS(=O)(=O)c2cccc(F)c2)O[C@@H]1CO,0.0602 (inactive)
14,COc1ccc2c3c([nH]c2c1)[C@@H](CO)N(C(=O)C1CC1)CC31CCN(C(=O)c2ccncc2)CC1,1.3 (inactive)
15,C[C@@H]1CN([C@@H](C)CO)C(=O)c2cc(-c3ccc(C#N)cc3)cnc2O[C@@H]1CN(C)Cc1cccnc1,0.499 (inactive)
16,O=C(c1cccnc1)N1CC(=O)N2[C@H](CO)[C@H](c3ccc(-c4cccnc4)cc3)[C@@H]2C1,1.98 (inactive)
17,N#Cc1ccc(-c2ccc([C@H]3[C@H](CO)N4C(=O)CN(C(=O)Cc5ccccc5)C[C@@H]34)cc2)cc1,1.44 (inactive)

row,Structure (SMILES),z-score
1,CC(C)NC(=O)N1[C@H](C#N)[C@@H](c2ccc(-c3ccc(F)cc3)cc2)[C@H]1CO,2.54 (inactive)
2,N#C[C@H]1[C@@H](c2ccccc2C2=CCCCC2)[C@H](CO)N1C(=O)c1ccccn1,0.206 (inactive)
3,OC[C@H]1[C@@H](c2ccc(C#Cc3ccccc3F)cc2)[C@H]2CN(CC3CCOCC3)CCCCN21,0.86 (inactive)
4,O=C1C[C@@H](c2ccccc2)C(=O)N[C@H](c2ccc(F)cc2)C/C=C\CCN1,1 (inactive)
5,N#C[C@@H]1N[C@H](CO)[C@@H]1c1ccc(/C=C/c2ccccc2)cc1,0.0442 (inactive)
6,O=C(C[C@@H]1CC[C@H]2NC[C@H](O)COC[C@@H]2O1)NCCN1CCCCC1,0.878 (inactive)
7,O=C(C1CCC1)N1CC(=O)N2[C@H](CO)[C@H](c3ccc(C#CCc4ccccc4)cc3)[C@@H]2C1,-2.52 (inactive)
8,CO[C@@H]1CC[C@@H]2CCOc3ccc(C#N)cc3C(=O)N(C)[C@H](C)C(=O)N(C)C[C@@H]1O2,2.26 (inactive)
9,COc1ccccc1C#Cc1ccc([C@H]2[C@@H](C#N)N(C(=O)C3CCCCC3)[C@@H]2CO)cc1,-7.41 (active)
10,COCC#Cc1ccc([C@@H]2[C@@H](CO)N3C(=O)CN(C(=O)C4CCOCC4)C[C@@H]23)cc1,0.89 (inactive)
11,C[C@H](NC(=O)C[C@@H]1C[C@@H]2c3cc(NS(=O)(=O)c4ccc(F)cc4)ccc3O[C@@H]2[C@@H](CO)O1)c1ccccc1,-0.633 (inactive)
12,CC(C)C#Cc1ccc([C@@H]2[C@H]3CN(C(=O)NC(C)C)CCCCN3[C@H]2CO)cc1,1 (inactive)
13,O=C(c1ccncc1)N1CCCCN2[C@H](CO)[C@@H](c3ccc(C#Cc4ccccn4)cc3)[C@H]2C1,-2.35 (inactive)
14,O=C(Nc1ccc(F)cc1)N1CCCCN2[C@H](CO)[C@H](c3ccc(C#Cc4ccccc4)cc3)[C@H]2C1,-0.00774 (inactive)
15,O=S(=O)(Cc1ccccc1)N1CCCCN2[C@@H](CO)[C@H](c3ccc(-c4ccccc4)cc3)[C@@H]2C1,2.58 (inactive)
16,N#C[C@@H]1[C@H](c2ccccc2-c2ccccc2F)[C@@H](CO)N1C(=O)C1CCOCC1,3.52 (inactive)
17,CC(=O)N1CC2(C1)[C@H](c1ccccc1)[C@@H](CO)N2C(=O)Cc1ccccc1,-0.887 (inactive)
